The values below come from PubChem BioAssay AID1671190 (National Center for Advancing Translational Sciences (NCATS), 2021).

Where “and” joins values, the source holds several entries; their conditions need not be identical. Equal values may be shown once. Among all 580,000 compounds or so, about 6,100 (1.1%) were called active. About 15% were inconclusive and are not listed. Calls follow the shape of the dose curve; as a rule, active = well fitted inhibition curve with a large enough effect; inconclusive = small, poorly fitted or top-dose-only effect, or another doubt; inactive = no such curve, though single readings can be large or run the other way. The list comes from a sample in which actives are over-represented; it also holds similar structures and randomly drawn compounds.
% is scaled to controls: 0 for no effect and ±100 for the full control effect; potency is read from the fitted curve at half-maximal effect.

Sequence of Polyunsaturated fatty acid lipoxygenase ALOX12 (Homo sapiens) (P18054 whole entry, looked up): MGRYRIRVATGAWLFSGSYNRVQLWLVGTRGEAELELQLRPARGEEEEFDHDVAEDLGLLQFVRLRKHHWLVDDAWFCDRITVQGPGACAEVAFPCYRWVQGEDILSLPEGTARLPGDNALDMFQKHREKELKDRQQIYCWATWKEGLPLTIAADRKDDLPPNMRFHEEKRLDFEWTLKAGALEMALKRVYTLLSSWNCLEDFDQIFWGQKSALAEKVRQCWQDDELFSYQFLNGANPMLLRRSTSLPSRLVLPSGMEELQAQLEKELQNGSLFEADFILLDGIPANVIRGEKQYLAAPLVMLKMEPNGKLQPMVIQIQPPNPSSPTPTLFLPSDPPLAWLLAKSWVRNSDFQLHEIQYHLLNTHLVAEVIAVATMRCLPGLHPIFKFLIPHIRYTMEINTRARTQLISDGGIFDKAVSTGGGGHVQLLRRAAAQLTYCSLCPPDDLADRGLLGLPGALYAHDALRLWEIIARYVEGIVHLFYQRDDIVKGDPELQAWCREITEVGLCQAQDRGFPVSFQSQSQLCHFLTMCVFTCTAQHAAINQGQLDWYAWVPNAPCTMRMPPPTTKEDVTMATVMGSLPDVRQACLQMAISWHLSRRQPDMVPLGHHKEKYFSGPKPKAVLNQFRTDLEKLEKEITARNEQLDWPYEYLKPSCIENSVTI

This assay addresses Polyunsaturated fatty acid lipoxygenase ALOX12 (Homo sapiens) (UniProt P18054). Kind of assay: Primary qHTS assay for inhibitors of human arachidonate 12S-lipoxygenase (ALOX12): Round 2. The settings on record: purified 12hLO, xylenol orange hydroperoxide absorbance; series mostly up to 108 µM; activity change, negative = inhibition: at the top concentration. From the text: Assay Provider: Theodore R. Holman Ph.D. University of California, Santa Cruz, California Human lipoxygenase 12hLO is a member of the closely related lipoxygenase family of enzymes which catalyze the site-specific oxidation of arachidonic acid to various hormone precursor molecules and as such is a candidate for drug development in a variety of disease areas, such as cancer and inflammation. Inhibition of 12hLO activity was screened by utilizing arachidonic acid as a substrate. The extent of hydroperoxide product formation was measured by a secondary chromogenic reaction in which xylenol orange (XO, Sigma-Aldrich, cat. number 39,818-7) reacts with the ferric ions produced from the reaction between the hydroperoxide and ferrous ions. The Fe (III)-XO complex is characterized with red-shifted absorbance at 560 nm. A purified preparation of human 12hLO was supplied by Dr. Holman laboratory, University of California, Santa Cruz.
PROTOCOL TABLE SEQUENCE No. (e.g., 1, 2, 3, etc.); […] (e.g., Cells, Incubation, Reagent, etc.); VALUE; DESCRIPTION 1; Enzyme; 3 uL; 150 nM 12hLO enzyme solution dispensed in 1536-well Greiner black, clear bottom plates. 2; Compound; 23 nL; compounds and controls were added. 3; Incubate; 15 min; room temperature. 4; Substrate; 1 uL; 40 uM arachidonic acid (final concentration). 5; Incubate; 30 min; room temperature. 6; Reagent; 4 uL; Fe-XO solution was added to each well. 7; Incubation; 30 min; room temperature 8; Detector; absorbance; Read 1 at 405 nm absorbance using ViewLux (Perkin-Elmer) CCD imager. 9; Detector; absorbance; Read 2 at 573 nm absorbance using ViewLux (Perkin-Elmer) CCD imager. NOTES (numbers refer to sequence above) 1; 150 nM 12hLO (final concentration) in buffer solution (25 mM Hepes, 0.01% Triton X-100, pH 7.0) was dispensed in columns 1, 2, 5-48. Column 1 is neutral (100% activity). Buffer only was dispensed in columns 3 and 4 as no enzyme negative controls. The plates were covered with metal lids with gas-exchange holes. 2; Compounds were pin transferred via a Kalypsys Pin Tool (Wako USA) in column 5-48. Control compound was transferred in column 2, titration of nordihydroguaiaretic acid (NDGA, Sigma-Aldrich, N5023) with top concentration of 20 mM in DMSO then 1:3 dilution in duplicate. Dilution factor of 23 nL into 4 uL final assay volume. 3; Covered assay plates were incubated for 15 min at room temperature. 4; Substrate was added to start the reaction; 40 uM arachidonic acid (Sigma-Aldrich, St. Louis, MO) was dispensed throughout the plate. 6; Chromogenic detection reagent solution (divalent iron/xylenol orange, Fe-XO) was added to each well: 200 uM xylenol orange, 300 uM ferrous ammonium sulfate prepared freshly in 50 mM sulfuric acid. 8, 9; Two absorbance readouts were obtained at 405 nm and at 573 nm using a ViewLux high-throughput CCD plate imager (Perkin-Elmer). The 573 to 405 (Read 2 / Read 1) absorbance ratio was used to compute reaction progress.
(Quantitative high-throughput screening tests each substance at several concentrations.)
Take `C/C(=N\NC(=O)C1CC1)C(C)C`: the “activity change, negative = inhibition” value was 31.5% (inactive). Regarding `N#C/C(=C/c1ccco1)c1nc2ccccc2[nH]1`, the Potency is 39.8 µM (active). Consider `CC(C)CCC(=O)Nc1cc(S(=O)(=O)N2CCOCC2)ccc1N1CCCC1`, for which the “activity change, negative = inhibition” value was -1.02% (inactive).

With `COc1ccc(OC)c(CNC(=O)c2cc3c(s2)-c2c(C)cccc2OC3)c1`, the “activity change, negative = inhibition” value is -1.33% (inactive).

With `COc1ccc(Oc2c(C)oc3cc(OCC(=O)N4CCNC(=O)C4)ccc3c2=O)cc1`, the “activity change, negative = inhibition” value is -1.25% (inactive). Same read-out and setting: the value for `CCOc1ccccc1OCCN` was -30.9% (inactive); that for `CCc1cccc2c(C(=O)CSc3nncn3C(C)C)c[nH]c12` was -38.3% (inactive). In the case of `CCC1(C)Cc2c(sc3[nH]c(=S)n(Cc4ccccc4)c(=O)c23)CO1` (stereo unspecified), the Potency is 28.2 µM (active). Regarding `COCCNc1cc(-c2c(C)noc2C)ncn1`, the Potency was 39.8 µM (active). Regarding `CCCCc1cc(C[C@H]2CNCC[C@H]2CC(=O)N(CC)CC)no1`, the “activity change, negative = inhibition” value was 15.8% [at 176 µM] (inactive). As to `CCCCCCn1c(NC)nc2c1c(=O)[nH]c(=O)n2C`, the “activity change, negative = inhibition” value is -2.64% (inactive). Still for that read-out and setting: the value for `Cc1ccccc1-c1cc(C(=O)NCCN2CCNC2=O)c2c(c1)N(C)CCO2` was 1.66% [at 176 µM] (inactive); that for `COc1ccc(CCn2c(NC3CCCCC3)nc3c2c(=O)[nH]c(=O)n3C)cc1` was 21.9% (inactive).

`O=C(NCc1ccc(Cl)c(Cl)c1)C1CCN(c2ncnc3nc[nH]c23)CC1`: the “activity change, negative = inhibition” value was -1.44% (inactive). As to `Cc1ccc(S(=O)(=O)N2CCN(C(=O)c3cccs3)CC2)cc1`, the “activity change, negative = inhibition” value was -3.66% (inactive). With `C(=NCc1ccccc1)c1cn(-c2ccccc2)nc1-c1cccs1`, the Potency is 50.1 µM (active). On to `COc1ccc(S(=O)(=O)Nc2ccc(O)c(Sc3nc4ccccc4s3)c2)cc1`, for which the Potency was 44.7 µM (active) and 22.4 µM (active).

For `CC(C)c1ccc(S(=O)(=O)N2CCN(C(=O)c3ccc(N4CCCC4)c([N+](=O)[O-])c3)CC2)cc1`, the “activity change, negative = inhibition” value was 1.24% (inactive). Consider `c1cc(CN2CCc3c(sc4ncnc(N5CCOCC5)c34)C2)ccn1`, for which the “activity change, negative = inhibition” value was 80.3% (inactive). In the case of `O=C(OCc1ccc(F)cc1)c1cnc2ccccc2n1`, the Potency is 1.26 µM (active). `CC(C)C(=O)N1CCC2(CC1)OC(=O)N(Cc1ccccc1F)C2(C)c1ccccc1` (stereo unspecified): the “activity change, negative = inhibition” value is 6.96% [at 176 µM] (inactive). In the case of `C=CCNC(=O)CSc1nc(-c2ccccc2)c(-c2ccccc2)o1`, the “activity change, negative = inhibition” value was 1.97% (inactive).

Turning to `N#C/C(=C/NC(=O)c1ccccc1)C(=O)N1CCOCC1`, the “activity change, negative = inhibition” value was 1.49% (inactive). As to `CC1(C)N=C(SCc2ccccc2Cl)c2ccccc2N1`, the “activity change, negative = inhibition” value was -9.25% (inactive). With `Cc1ccsc1C(=O)NC1CCN(c2cnn(Cc3ccccc3)c(=O)c2)CC1`, the “activity change, negative = inhibition” value is 20.5% (inactive).

Turning to `CCOc1ccc(C(=O)NCc2n[nH]c(=O)c3ccccc23)cc1OCC`, the “activity change, negative = inhibition” value is 10.8% (inactive). Regarding `O=C(NC1CCc2ccccc21)c1cc(COc2ccc3c(c2)OCO3)[nH]n1` (stereo unspecified), the “activity change, negative = inhibition” value was 62.3% (inactive). For the compound `CC1CCN(S(=O)(=O)c2ccc3c(ccc(=O)n3CC(=O)NCc3ccccn3)c2)CC1`, the “activity change, negative = inhibition” value is 18.9% (inactive).

`COc1ccc(-c2cc(NC=O)c3ncc(-c4ccccc4)n3c2)cc1OC`: the “activity change, negative = inhibition” value was -5.7% (inactive). Same read-out and setting: the same measure for `CCCCCn1nc(C(=O)Nc2ccccc2OCC)c2ccccc2c1=O`: 37.9% (inactive). Regarding `CCCCc1noc(CSc2cc(C(N)=O)c3ccccc3n2)n1`, the “activity change, negative = inhibition” value is -28.2% (inactive). Turning to `CC(C)Oc1c(Br)cc(Br)cc1/C=N/NC(N)=S`, the Potency was 35.5 µM (active). Consider `Oc1ccccc1C1=NN(c2ccccc2)C(c2ccccc2)C1` (stereo unspecified), for which the Potency was 15.8 µM (active). The same measure, in the same setting: the same measure for `Cc1ccc2nc(-c3ccco3)c(Cc3cccc(Cl)c3)n2c1`: 25.1 µM (active). `COC(=O)C1CCN(c2nc3ccccc3nc2C(C#N)C(=O)NC2CCCC2)CC1` (stereo unspecified): the “activity change, negative = inhibition” value is -2.98% (inactive). As for `COc1ccc(C(=O)NCC[N+](C)(C)C)cc1`, the Potency is 39.8 µM (active). On to `COc1ccccc1-c1cc(NCc2cccs2)ncn1`, for which the “activity change, negative = inhibition” value is -0.248% (inactive).

As for `O=C(CN1c2ccccc2S(=O)(=O)c2ccccc21)Nc1cccc(C(F)(F)F)c1`, the “activity change, negative = inhibition” value is -26.5% (inactive). For `CSCCC(=O)NCc1ccccc1F`, the “activity change, negative = inhibition” value was -2.18% (inactive). As to `Fc1ccc(NCC23CC4CC(CC(C4)C2)C3)cc1`, the “activity change, negative = inhibition” value was 2.88% (inactive). In the case of `COc1cc(C2CC(=O)Nc3nc(-c4ccccc4)[nH]c(=O)c32)ccc1OCc1ccc(F)cc1` (stereo unspecified), the “activity change, negative = inhibition” value was 5.03% (inactive). The same measure, in the same setting: the same measure for `CCc1ccc(-c2csc(NC(=O)c3nn(CC)c(=O)c4ccccc34)n2)cc1`: 16.7% (inactive).

As for `Cc1ccc(NC(=O)c2n[nH]c(=O)c3ccccc23)c(C)c1`, the “activity change, negative = inhibition” value is -13.1% (inactive). On the same count and under the same terms, the same measure for `COc1ccc(Oc2ccc(NC(=O)Cn3ncc4ccc(OC)c(OC)c4c3=O)cc2)cc1`: 6.84% (inactive).

In the case of `COc1ccc(NC(=O)[C@@H]2C[C@@H](c3ccc(F)cc3)N(CCOc3ccccc3)C2)cn1`, the Potency is 31.6 µM (active). For the compound `O=C1CC(c2ccccc2)C(c2ccccc2)=NN1` (stereo unspecified), the “activity change, negative = inhibition” value was 2.96% (inactive). For the compound `CCOc1ccccc1NC(=O)N1CCN(Cc2nc(-c3ccc(C(=O)NC)cc3)oc2C)CC1`, the “activity change, negative = inhibition” value is 11.9% (inactive). With `CC(=O)N1CCN(C(C(=O)O)c2cn(CCC(=O)O)c3cc(Br)ccc23)CC1` (stereo unspecified), the “activity change, negative = inhibition” value was -30% (inactive). `Cc1cc(C)cc(NC(=O)COc2ncnc3ccccc23)c1`: the “activity change, negative = inhibition” value was -13.6% (inactive). For `Cc1nn(C)c2nc(C(C)C)cc(C(=O)N3CCN(c4ncccn4)CC3)c12`, the “activity change, negative = inhibition” value is 43.9% (inactive). Take `N#Cc1cccc(NC(=S)NCCc2ccccc2)c1`: the “activity change, negative = inhibition” value was -47.2% (inactive).
